Results reported in PubChem BioAssay (Tox21).
A number with no mark means an inactive call. Results filed as inconclusive are left out. Entries that show only a call come without a potency. Calls of active or inactive are those of the source. Unless noted, the call rests on the fitted dose curve; in most records, active means well fitted curve in the direction sought with a large enough effect in the repeat runs; inconclusive means weak or mixed curves; inactive means no such curve, though single readings can be large; an effect the other way counts as inactive or inconclusive.

Tests used:
[1] = qHTS assay to identify small molecule antagonists of the glucocorticoid receptor (GR) signaling pathway - cell viability counter screen (AID 720693); further: nearly all actives have a fitted effect of over 55% in size
[2] = qHTS assay for identifying genotoxic compounds that show differential cytotoxicity against isogenic chicken DT40 cell lines with known DNA damage response pathways - wild type cell line (AID 743012); further: nearly all actives have a fitted effect of over 60% in size; further: potency means the concentration at half of the fitted maximal effect
Method in brief: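 Viability of DNA repair-proficient chicken DT40 cells was assessed by CellTiter-Glo luminescence following 40 h compound exposure at 37 C/5% CO2.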

[3] = qHTS assay for identifying genotoxic compounds that show differential cytotoxicity against isogenic chicken DT40 cell lines with known DNA damage response pathways - Rev3 mutant cell line (AID 743014); further: nearly all actives have a fitted effect of over 55% in size; further: potency means the concentration at half of the fitted maximal effect
[4] = qHTS assay to identify small molecule antagonists of the androgen receptor (AR) signaling pathway - cell viability counter screen (AID 743033; further: nearly all actives have a fitted effect of over 45% in size)
[5] = qHTS assay to identify small molecule antagonists of the androgen receptor (AR) signaling pathway using the MDA cell line - cell viability counter screen (AID 743041; further: nearly all actives have a fitted effect of over 45% in size)
Method in brief: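 Using the breast carcinoma line MDA-kb2 AR-luc, test chemicals were co-incubated with R1881 for 16 h; CellTiter-Fluor reagent, added at 15.5 h, provided a fluorescence measure of live cells.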

[6] = qHTS assay for identifying genotoxic compounds that show differential cytotoxicity against isogenic chicken DT40 cell lines with known DNA damage response pathways - Rad54/Ku70 mutant cell line (AID 743015); further: nearly all actives have a fitted effect of over 60% in size; further: potency means the concentration at half of the fitted maximal effect
[7] = target: Androgen receptor (Homo sapiens) (UniProt P10275); experiment: qHTS assay to identify small molecule antagonists of the androgen receptor (AR) signaling pathway (AID 743035; active means well fitted inhibition curve with a large enough effect in the signal ratio in the repeat runs, not every such curve was filed as active; the % refers to the signal ratio)
Method in brief: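 Reporter HEK293 cells were exposed to compounds and R1881 overnight (16 h, 37C); beta-lactamase activity was then quantified by FRET fluorescence.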

[8] = target: Androgen receptor (Homo sapiens) (UniProt P10275); experiment: qHTS assay to identify small molecule agonists of the androgen receptor (AR) signaling pathway (AID 743036; active means well fitted activation curve with a large enough effect in the signal ratio in the repeat runs, with a control signal flat, not every such curve was filed as active; the % refers to the signal ratio)
Method in brief: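 Fluorescence from a beta-lactamase FRET substrate served as read-out in AR-UAS-bla GripTite HEK293 cells. Cells were treated with DMSO-dissolved compounds for 16 h at 37C, then with LiveBLAzer B/G substrate for 2 h at room temperature.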

[9] = target: Androgen receptor (Homo sapiens) (UniProt P10275); experiment: qHTS assay to identify small molecule agonists of the androgen receptor (AR) signaling pathway using the MDA cell line (AID 743040; further: nearly all actives have a fitted effect of over 20% in size)
Method in brief: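 Stable MMTV-luciferase reporter in MDA-kb2 cells; note the promoter carries GR as well as AR response elements. 16 h compound treatment, 37C, 0% CO2; ONE-Glo luminescence endpoint.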

[10] = target: Androgen receptor (Homo sapiens) (UniProt P10275); experiment: qHTS assay to identify small molecule antagonists of the androgen receptor (AR) signaling pathway using the MDA cell line (AID 743042; further: nearly all actives have a fitted effect of over 55% in size)
Method in brief: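 Antagonist mode: compounds plus R1881 agonist added to MDA-kb2 AR-luc cells, incubated 16 h at 37C. Luciferase reporter luminescence quantified, with multiplexed CellTiter-Fluor readout for cell viability.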

Androgen receptor (Homo sapiens), sequence (P10275 whole entry, looked up): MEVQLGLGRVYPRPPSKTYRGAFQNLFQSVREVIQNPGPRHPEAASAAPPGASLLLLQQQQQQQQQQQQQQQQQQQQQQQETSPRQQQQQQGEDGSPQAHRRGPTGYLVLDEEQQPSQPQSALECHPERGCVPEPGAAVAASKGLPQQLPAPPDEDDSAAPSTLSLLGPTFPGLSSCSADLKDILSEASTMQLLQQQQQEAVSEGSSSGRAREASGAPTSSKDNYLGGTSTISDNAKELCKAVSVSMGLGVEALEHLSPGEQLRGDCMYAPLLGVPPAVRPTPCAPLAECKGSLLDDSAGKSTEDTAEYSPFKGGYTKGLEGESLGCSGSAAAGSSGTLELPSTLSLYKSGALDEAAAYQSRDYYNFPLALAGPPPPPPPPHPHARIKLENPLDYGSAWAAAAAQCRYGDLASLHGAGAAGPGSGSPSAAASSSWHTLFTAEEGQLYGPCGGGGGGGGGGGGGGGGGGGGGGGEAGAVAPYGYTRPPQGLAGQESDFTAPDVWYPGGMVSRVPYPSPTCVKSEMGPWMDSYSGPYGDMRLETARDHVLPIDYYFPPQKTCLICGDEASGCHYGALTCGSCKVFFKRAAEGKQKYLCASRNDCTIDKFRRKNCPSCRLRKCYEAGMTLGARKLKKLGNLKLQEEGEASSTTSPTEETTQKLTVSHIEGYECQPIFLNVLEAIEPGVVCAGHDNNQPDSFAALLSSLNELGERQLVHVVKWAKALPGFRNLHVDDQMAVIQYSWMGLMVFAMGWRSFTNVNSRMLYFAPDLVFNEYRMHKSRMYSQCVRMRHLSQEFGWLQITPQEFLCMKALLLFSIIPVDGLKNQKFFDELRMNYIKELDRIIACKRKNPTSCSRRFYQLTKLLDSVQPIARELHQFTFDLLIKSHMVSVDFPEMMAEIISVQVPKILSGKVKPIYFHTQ

Compound | Potency [1] | Potency [2] | Potency [3] | Potency [4] | Potency [5] | Potency [6] | Potency [7] | Potency [8] | Potency [9] | Potency [10]
CC(C)(CO)[N+](=O)[O-] | inactive | inactive | inactive | inactive | inactive | – | – | – | – | –
Cc1cccc(C)c1NC(=O)CN(CC(=O)O)CC(=O)O | inactive | inactive | inactive | inactive | inactive | – | – | – | – | –
CN1C[C@H]2c3ccccc3Oc3ccc(Cl)cc3[C@@H]2C1 | inactive | 26.6 µM (active) | – | inactive | inactive | 29.8 µM (active) | – | – | – | –
C=C(C)C(=O)OCC | inactive | inactive | inactive | – | inactive | inactive | – | – | – | –
CCOc1ccc(N)c([N+](=O)[O-])c1 | inactive | inactive | – | inactive | – | inactive | – | – | – | –
O=C(NCCO[N+](=O)[O-])c1cccnc1 | inactive | inactive | – | inactive | inactive | inactive | – | – | – | –
O=S(=O)(Oc1ccc(Cl)cc1)c1ccccc1 | inactive | inactive | 61.1 µM (active) | inactive | inactive | – | – | – | – | –
O=C1C(O)=C(O)C(=O)C(O)=C1O | inactive | inactive | – | inactive | inactive | inactive | – | – | – | –
Cn1c(=O)cc(Oc2ccc(F)cc2F)c2cnc(NCC(C)(C)O)nc21 | inactive | inactive | – | inactive | inactive | 27.3 µM (active) | – | – | – | –
O=C1OC(CN2CCOCC2)CN1/N=C/c1ccc([N+](=O)[O-])o1 (stereo unspecified) | inactive | inactive | inactive | inactive | inactive | – | inactive | inactive | inactive | inactive
CCCCCCCCCCCc1ccccc1 | inactive | inactive | 60.3 µM (active) | inactive | inactive | – | – | – | – | –
CC(C)=CCC/C(C)=C/CC/C(C)=C/CO | inactive | 34.4 µM (active) | 54.5 µM (active) | – | inactive | – | – | – | – | –
Nc1c(CC(=O)O)cccc1C(=O)c1ccc(Br)cc1 | inactive | inactive | – | inactive | inactive | – | – | – | – | –
CN1CCC(N(Cc2cccs2)c2ccccc2)CC1 | inactive | 9.44 µM (active) | 11.9 µM (active) | inactive | inactive | – | – | – | – | –
CCCCCCCC/C=C\CCCCCCCC(=O)OCC | inactive | inactive | inactive | inactive | inactive | – | – | – | – | –
CCCNCC(O)COc1ccccc1C(=O)CCc1ccccc1 (stereo unspecified) | inactive | 6.68 µM (active) | 11.9 µM (active) | – | inactive | 11.9 µM (active) | – | – | – | –
C/C=C/C=C/CO | inactive | inactive | 61.1 µM (active) | inactive | inactive | – | – | – | – | –
